# Data as given in the supplement of paper PMC6555819.
# Assays:
# Assay in all cases: PBM binding z-score (relative to random genomic background probes); higher = stronger binding; sequences stand for … in GC…GCGATTGACAGCGTAGAATGAAGG
# [1] = system: FXR:RXRa (NR concentration 270 nM, RXRa partner concentration 90 nM)
# Method in brief: (§1)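 Scanned fluorescence from custom Agilent 4×180K protein-binding microarrays was regression-normalized. Binding z-scores use random background probes as reference. Ligand-free nuclear receptor dimers were incubated on the arrays for 1 h and detected with antibodies against each partner (one per run).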
# [2] = system: LXRa:RXRa (NR concentration 270 nM, RXRa partner concentration 90 nM)
# Method in brief: as §1
# [3] = system: LXRa homodimer (NR concentration 270 nM)
# Method in brief: as §1
# [4] = system: LXRb:RXRa (NR concentration 270 nM, RXRa partner concentration 90 nM)
# Method in brief: as §1
# [5] = system: LXRb homodimer (NR concentration 270 nM)
# Method in brief: as §1
# [6] = system: PPARa:RXRa (NR concentration 270 nM, RXRa partner concentration 90 nM)
# Method in brief: as §1
# [7] = system: PPARg:RXRa (NR concentration 180 nM, RXRa partner concentration 90 nM)
# Method in brief: as §1
# [8] = system: PPARg:RXRa 270nM:90nM, anti-RXR (NR concentration 270 nM, RXRa partner concentration 90 nM)
# Method in brief: as §1
# [9] = system: PPARg:RXRa 30nM:10nM, anti-RXR (NR concentration 30 nM, RXRa partner concentration 10 nM)
# Method in brief: as §1
# [10] = system: PPARg:RXRa 90nM:30nM, anti-RXR (NR concentration 90 nM, RXRa partner concentration 30 nM)
# Method in brief: as §1
# [11] = system: PPARg:RXRa DBDmut IVT, anti-RXR (DBD mutation: RXRa K156A/R161A, NR concentration 270 nM, RXRa partner concentration 90 nM)
# Method in brief: as §1
# [12] = system: PPARg:RXRa IVT, anti-PPARg (NR concentration 270 nM, RXRa partner concentration 90 nM)
# Method in brief: as §1
# [13] = system: PPARg DBDmut:RXRa IVT, anti-PPARg (DBD mutation: PPARg1 K132A/R137A, NR concentration 270 nM, RXRa partner concentration 90 nM)
# Method in brief: as §1
# [14] = system: PPARg DBDmut IVT, anti-PPARg (DBD mutation: PPARg1 K132A/R137A, NR concentration 270 nM)
# Method in brief: as §1
# [15] = system: PPARg homodimer (NR concentration 180 nM)
# Method in brief: as §1
# [16] = system: PXR:RXRa (NR concentration 270 nM, RXRa partner concentration 90 nM)
# Method in brief: as §1
# [17] = system: PXR homodimer (NR concentration 270 nM)
# Method in brief: as §1
# [18] = system: RARa:RXR (NR concentration 270 nM, RXRa partner concentration 90 nM)
# Method in brief: as §1
# [19] = system: RARa homodimer (NR concentration 270 nM)
# Method in brief: as §1
# [20] = system: RARb:RXRa (NR concentration 270 nM, RXRa partner concentration 90 nM)
# Method in brief: as §1
Sequence,PBM binding z-score [1],PBM binding z-score [2],PBM binding z-score [3],PBM binding z-score [4],PBM binding z-score [5],PBM binding z-score [6],PBM binding z-score [7],PBM binding z-score [8],PBM binding z-score [9],PBM binding z-score [10],PBM binding z-score [11],PBM binding z-score [12],PBM binding z-score [13],PBM binding z-score [14],PBM binding z-score [15],PBM binding z-score [16],PBM binding z-score [17],PBM binding z-score [18],PBM binding z-score [19],PBM binding z-score [20]
ATATGTAGGTTAAGGGTCAATCAGGTTGGTTCGC,4.97,4.62,1.8,4.47,1.35,6.65,11.6,9.7,10.1,10.8,7.74,7.77,1.78,2.49,4.11,5.32,1.21,5.74,2.21,3.64
CCAACTGGGCCATCAGGTCATTGATATCAACGTT,1.54,0.836,0.987,1.56,-0.441,2.73,2.9,3.63,1.38,3.04,5.15,4.92,-0.74,0.0786,1.32,1.59,0.906,1.67,0.182,2.05
CCTATTTGGTCAGGAGGTCACACACCGGATATGA,3.94,3.62,2.35,3.64,1.25,4.34,3.42,4.03,1.66,3.23,1.91,3.3,1.63,0.887,3.54,4.35,1.72,4.86,2.56,3.94
CCTGCTAGGTCATGTTCAGCTAATCTACAGTATG,3.33,2.25,0.437,1.65,0.467,2.69,1.36,1.91,0.403,1.16,4.06,2.94,-0.127,0.556,1.51,1.07,-0.338,1.53,-0.173,3.63
TCTTGTAGATCCACAGGAGGTTAAGAAAGATCGA,0.0862,1.26,-0.232,1.08,-0.363,1.05,-0.0307,1.43,2.66,1.83,1.11,0.557,0.829,0.516,-0.676,0.82,-0.22,1.22,0.176,0.506
CCTAACGGGTCACTCCAGGTTATAGCATCGGAGT,3.94,7.24,1.46,4.81,0.101,3.5,2.32,2.54,0.338,1.43,1.88,2.52,-0.282,-0.298,1.23,4.32,0.412,2.86,0.233,3.15
AATACAGGGTCATCGTAGGCCTGAGTACGCACAG,7.54,5.77,1.91,4.6,1.13,5.95,6.49,5.92,2.71,4.74,2.91,4.07,1.77,1.33,2.11,4.23,0.334,4.79,0.501,4.43
CGTTACGGGTCACTCCAGGTTATAGCATCGGAGT,4.94,7.62,1.6,5.34,-0.0358,4.67,3.44,4.08,1.42,2.69,2.91,3.75,0.311,-0.48,1.14,5.09,0.162,3.59,0.11,3.66
TCTTGTAGATCTGCAGGTTAAGAAAGCTGGCCAA,0.0261,0.396,-0.113,0.457,-0.445,0.515,-0.788,1.01,2.56,1.89,1.64,-0.0995,-0.0196,-0.962,-0.597,0.206,-0.0786,0.383,-0.894,0.204
CCTAGCAGGCCAAACTGGGTCACTCAAGGCTTGA,0.705,0.962,-0.345,1.07,-0.564,3.05,1.74,2.06,-0.348,0.712,4.11,4.34,-0.371,-1.09,0.924,1.05,-0.482,1.77,-0.26,1.61
ATCTCTATGTAAAAGTTCAGTGAATCCCGAGGAT,0.48,1.17,1.3,0.915,0.829,2.49,3.27,4.6,3.31,4.95,-0.373,1.21,1.18,0.786,1.41,1.78,1.21,1.08,0.424,2.23
ACAGACCGGTGATGAAGGTAACTCAGGCTATCAT,-0.208,-0.192,-0.177,-0.283,-0.429,-0.318,0.549,0.0547,-0.0977,-0.129,-0.264,-0.316,0.0593,0.0893,-0.0191,-0.348,-0.142,-0.0159,0.27,-0.139
TCATATAGGTAAATTCTAGGTGAAAGTCCGATCT,1.45,1,0.27,0.797,0.0785,2.29,1.84,3.22,4.21,3.75,3.83,4.08,1.26,1.32,1.09,0.778,0.524,1.22,1.61,0.593
GTACCAAGGTGAATAGGTCGTTTATGAGTAGGCG,0.975,1.13,0.161,0.811,-0.198,2.44,1.62,1.79,0.597,1.5,1.82,2.43,0.986,0.34,1.17,1,0.0793,1.92,0.555,2.01
CATACAGGCTCAGCTAGGCCAGAGTAGGGACGGC,-0.48,-0.677,-0.674,-1.16,-0.846,-0.795,0.181,-0.549,-0.529,-0.694,-0.65,-0.492,0.0955,-0.224,0.112,-0.899,-0.356,-0.727,-0.19,-0.283
TCGAGTACGTTAGTCGGGGCATTCAGCCAACATA,-0.454,-0.474,-0.665,0.0371,-1.12,0.167,-0.163,0.223,0.88,0.775,0.607,-0.44,-0.411,-0.712,-0.34,-0.0967,-0.478,-0.134,-0.667,0.019
ACAGACAGGTGAGTGAGGGTAACTCAGCTGGACG,0.174,0.269,-0.243,-0.0988,-0.478,0.503,0.629,0.0987,-0.248,-0.159,0.621,0.841,-0.523,-0.675,0.225,-0.025,0.261,0.222,-0.162,0.987
ACTAGCAGGCCAACGGTCACTCAAGATTAGTCCG,-0.155,-0.0207,0.0255,-0.508,-0.572,1.37,2.56,3.92,2.08,3.72,1.21,1.38,-0.412,-0.352,0.237,-0.526,-0.588,0.0763,-0.817,1.64
TCATCTAGGTAAAAGGTGAAAGTCGGTGTGGTAA,1.68,1.89,0.186,1.97,0.11,5.64,10,9.2,8.75,10.8,5.49,5.73,2.1,1.06,2.69,1.53,0.241,2.8,1.26,2.15
TCTTGTAGATCAATAGAGGTTAAGCAAGTGCGCT,0.958,2.62,0.281,1.34,-0.1,2.08,0.0342,1.71,2.75,2.4,1.66,1.19,0.792,-0.371,0.43,3.72,0.269,1.89,0.018,0.837
TTTTGTAGATCAAAGGTTAAGAAAGCCGAAGCCT,1.35,2.03,0.327,2.09,0.386,5.08,9.51,8.59,8.23,9.36,1.61,3.98,0.975,1.12,1,2.05,-0.0288,3.17,0.339,2.07
ATCTCTAGGTAACCAAGTTCAGTGATTGCCGAAC,0.358,0.717,0.794,0.577,0.713,1,0.254,0.803,0.204,0.579,3.9,2.88,1.17,1.33,0.823,1.96,2.46,0.708,0.307,1.18
TCATATAGGTAAAAGGCGAAAGTCGGTGTGGTAA,0.336,0.537,0.094,0.746,-0.359,2.66,4.65,6.15,6.72,7.04,3.92,3.21,0.28,0.103,0.768,0.309,0.159,0.628,0.926,0.164
AGTCAAAGTTCAGGACGAGGTAACGCAAAGCACG,3.93,3.88,1.08,2.03,0.0872,3.33,4.31,4.9,1.97,3.87,-0.0629,1.75,0.41,-0.132,1.73,2.72,1.03,2.78,0.826,4.33
GCTGCTAGGTCAGGTTGGGCAGCTAACGGGTACG,1.01,0.624,-0.384,0.136,-0.285,0.991,0.332,0.824,-0.181,0.136,2.83,1.93,-0.639,-0.804,0.77,-0.238,-0.455,0.335,-0.329,3.17
CCTACTGGGCCAAGGTAATTGATCAGTCAAAGCA,-0.458,-0.478,-0.526,-0.461,-0.835,0.508,0.767,1.22,0.0282,0.531,4.09,3.56,-0.62,-0.619,-0.616,-0.363,-0.674,0.0953,-0.936,0.0612
GCGACTGGGGCAAAGCAGGTTGCCATAAGGTTGG,-0.377,-0.798,-0.715,-0.849,-1.26,0.461,0.599,1.15,-0.358,0.243,4.34,3.1,-0.486,-0.871,-0.00419,-0.373,-0.521,-0.163,-0.719,0.412
CAAACTAGTTCACGAAAGGTCAAAGTCGAATGAC,6.34,7.45,7.18,6.48,2.77,5.65,4.37,5.37,2.24,4.32,2.5,3.57,1.49,0.645,5.52,6.88,5.53,7,3.03,4.89
CCTAGCAGGCCAATCTGGGTAACTCAAGGCTTGA,-0.2,-0.684,-0.736,-0.904,-0.796,0.0569,-0.0846,-0.366,-1.08,-0.958,2.34,2.01,-1.19,-0.9,-0.78,-0.754,-0.707,-0.329,-0.678,-0.071
